Most compounds without a hit are left out; they make up all but 18% or so of the library.
TDP1 inh: TDP1 (human) enzyme inhibition; Q9NUW8; recombinant TDP1, AlphaScreen DNA substrate cleavage; Potency, µM (titrated, usually from 130 µM), inactives show at the top dose activity change, negative = inhibition, usual class: inhibitors; actives 0.28% (n = 350,000); further: potency means the concentration at half of the fitted maximal effect; nearly all actives have a fitted effect of over 40% in size
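Recombinant human Tdp1 (E. coli-expressed, 1 nM final) preincubated with compounds 15 min at room temperature, then 5'-biotin/3'-phosphotyrosine-FITC DNA substrate (15 nM final) added for 5 min. AlphaScreen beads (10 ug/ml final) added 10 min; cleavage lowers signal.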
TDP1 cell CPT: growth inhibition of DT40 Tdp1-/-;hTDP1 cells with camptothecin (screen for TDP1 inhibitors); chicken DT40 Tdp1-/-;hTDP1 cells + 20 nM CPT, ATP luminescence, 48 h; Potency, µM (series often up to 46.2 µM), without a hit: at the highest dose activity change, negative = growth inhibition, usual class: inhibitors; actives 12% (n = 420,000); AID 686979; further: potency means the concentration at half of the fitted maximal effect; nearly all actives have a fitted effect of over 55% in size
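Cell growth measured by CellTiter-Glo luminescence after a minimum 48 h, 37 C compound exposure with 20 nM CPT in Tdp1-knockout DT40 cells stably expressing hTDP1, seeded 400/well; qHTS titration format.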
IL-1B inflam inh: inflammasome signaling inhibition, IL-1 beta readout; actives 4.7% (n = 360,000); AID 743279; THP-1 LPS/ATP IL-1B secretion, AlphaLISA, 16 h; stronger effect = lower value; activity change, % at 57.5 µM; in the data active means activity change below about -50%; inconclusive means mostly about -30% to -49%
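Secreted IL-1B measured by AlphaLISA bead assay after 16 h compound exposure of THP-1 cells; compounds (final up to 57.5 uM) added 1 h before LPS (250 ng/mL) and ATP (1.25 mM) stimulation; lower signal means less secretion.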
CtBP-E1A inh: inhibitors of CtBP/E1A interaction; AlphaScreen GST-E1A/His-CtBP binding, 1536-well; stronger effect = lower value; activity change, % (test concentration not listed); actives 0.49% (n = 340,000); AID 651724; in the data active means activity change below about -65%; inconclusive means mostly about -30% to -63%
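GST-E1A and His-tagged CtBP (125 nM each as 5X stock) were preincubated with pin-transferred compound for 2 h at 37 °C in the dark, then glutathione donor and nickel acceptor beads were added for 1 h before AlphaScreen reading.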
Six1-Eya2 inh: inhibitors of human Six1/Eya2 interaction. actives 0.56% (n = 360,000). AlphaScreen GST-Six1/His-Eya2 binding, biochemical; stronger effect = lower value. activity change, % (no concentration beside the values); in the data active means activity change below about -65%; inconclusive means mostly about -30% to -63%
Target sequence (O00167 whole entry, looked up): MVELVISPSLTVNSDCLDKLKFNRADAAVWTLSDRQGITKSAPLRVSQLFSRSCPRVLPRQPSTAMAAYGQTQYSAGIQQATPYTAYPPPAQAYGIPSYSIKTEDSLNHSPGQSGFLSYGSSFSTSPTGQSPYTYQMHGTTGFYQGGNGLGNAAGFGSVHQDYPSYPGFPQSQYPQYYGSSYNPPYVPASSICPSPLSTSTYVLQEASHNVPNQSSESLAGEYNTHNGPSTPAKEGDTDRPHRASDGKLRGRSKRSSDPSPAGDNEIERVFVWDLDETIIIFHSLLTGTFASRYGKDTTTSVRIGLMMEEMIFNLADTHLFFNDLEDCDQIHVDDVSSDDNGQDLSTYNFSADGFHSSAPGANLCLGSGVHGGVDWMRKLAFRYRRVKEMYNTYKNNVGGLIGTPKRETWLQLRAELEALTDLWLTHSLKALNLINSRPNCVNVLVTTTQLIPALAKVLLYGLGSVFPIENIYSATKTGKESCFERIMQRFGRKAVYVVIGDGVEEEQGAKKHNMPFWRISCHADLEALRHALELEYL
Target sequence (Q15475 whole entry, looked up): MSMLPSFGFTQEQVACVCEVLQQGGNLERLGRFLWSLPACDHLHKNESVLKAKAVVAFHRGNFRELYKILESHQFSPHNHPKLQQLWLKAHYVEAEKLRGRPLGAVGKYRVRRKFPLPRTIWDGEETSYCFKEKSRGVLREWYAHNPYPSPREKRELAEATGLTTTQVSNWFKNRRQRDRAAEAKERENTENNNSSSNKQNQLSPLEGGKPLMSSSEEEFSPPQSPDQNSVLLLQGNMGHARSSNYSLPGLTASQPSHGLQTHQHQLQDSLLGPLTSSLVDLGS
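Compounds are tested against tagged Six1 and Eya2 proteins bridged by glutathione donor and nickel acceptor beads; after a one-hour incubation at 37 °C without light, AlphaScreen emission is recorded.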
TDP1 cell noCPT: qHTS for Inhibitors of human tyrosyl-DNA phosphodiesterase 1 (TDP1): qHTS in cells in absence of CPT | DT40 Tdp1-/- hTDP1 cells, no CPT, ATP luminescence, 48 h | AID 686978, 2013 | Potency, µM (highest dose often 46.2 µM), without a hit: top-dose activity change, negative = growth inhibition, hits mostly inhibitors | actives 15% (n = 420,000); further: potency means the concentration at half of the fitted maximal effect; nearly all actives have a fitted effect of over 55% in size
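Chicken DT40 Tdp1-/- cells complemented with human TDP1, screened without camptothecin (DMSO vehicle only), 400 cells/well. Compounds pin-transferred, cells incubated at 37 °C for at least 48 hr. Growth read as ATP-dependent luminescence (CellTiter-Glo, 30 min at RT).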
Active calls of the source: *; i = inactive; ? = inconclusive; / = no result given. Unless noted, the call rests on the fitted dose curve; in most records, active means well fitted curve in the direction sought with a large enough effect; inconclusive means small, poorly fitted or top-dose-only effect, or another doubt; inactive means no such curve, though single readings can be large; an effect the other way counts as inactive or inconclusive. On the % scale 0 is the no-effect control and ±100 the full control effect.

SMILES	TDP1 inh	TDP1 cell CPT	IL-1B inflam inh	CtBP-E1A inh	Six1-Eya2 inh	TDP1 cell noCPT
CCCC(=O)C1=C(O)C(C(=O)OC)C(C)(C)CC1=NC (stereo not drawn)	2.1%	-14.4%	0.0	4.7	4.3	-22.2%
O=C1N(Cc2ccccc2)c2ccccc2C12OCCO2	/	-1.0%	17.8	7.4	-4.8	-24.3%
CC1=NCCN1S(=O)(=O)c1c(C(C)C)cc(C(C)C)cc1C(C)C	-2.8%	-18.7%	-58.5*	-2.3	0.4	?
COc1ccc(N2C(=O)CC(NNc3nc4ccccc4s3)C2=O)cc1 (stereo not drawn)	0.0%	-5.9%	15.9	5.5	2.0	0.3%
c1ccc(CNc2oc(-c3ccccc3)nc2-c2cccc3ccccc23)cc1	4.4%	/	/	/	/	/
O=C1NCC(O)=C1C=Nc1ccccc1O	8.2%	?	6.7	/	19.3	?
CC1=NN(c2nc(-c3ccc(C)cc3)cs2)C(=O)C1N=Nc1ccc(C(N)=O)cc1 (stereo not drawn)	5.1%	4.61µM*	39.5	-3.5	-14.3	5.17µM*
Cc1ccc(C(=O)CCS(=O)(=O)c2ccc(Cl)cc2)cc1	2.7%	2.91µM*	0.0	-2.0	0.1	2.91µM*
CCc1ccccc1C1C(=O)c2ccccc2C1=O	/	-3.5%	-13.1	-9.5	-1.6	-34.7%
CNC(=O)/C(C#N)=C/c1c(N2CCN(c3ccccc3)CC2)nc2c(C)cccn2c1=O	/	?	-13.0	-19.8	-21.6	14.6µM*
COC(=O)C1(C)CCCC2(C)C3CCC(C(C)C)C(CO)C3C(CO)CC12 (stereo not drawn)	/	?	-60.0*	0.0	-1.0	?
O=C(c1ccc(N2CCCC2)c([N+](=O)[O-])c1)N1CCc2ccccc2C1	0.1%	16.4µM*	?	-21.2	-10.7	29.1µM*
Fc1cccc(Nc2c3c(nc4ccccc24)CCC3)c1	/	?	?	-3.6	-2.1	25.9µM*
CC(=O)Nc1cc(-c2cccc(F)c2)cn2c(-c3ccccc3)cnc12	/	18.4µM*	-7.8	0.8	-5.0	?
OC[C@@H]1CN(Cc2ccc(Cl)cc2)C[C@H](n2cnc3c(NC4CCC4)ncnc32)O1	/	?	-84.5*	-2.3	-1.3	?
O=S(=O)(O)c1cccc(N=Nc2c(O)ccc3ccccc23)c1	6.8%	-24.8%	8.0	/	-20.3	-18.9%
CN=c1scc(-c2cccs2)n1/N=C/c1ccc(O)c(O)c1O	7.9%	11.6µM*	-1.6	-88.3*	-77.0*	5.8µM*
COc1ccc(-c2csc(NC(=O)CN3C(=O)C4CC=CCC4C3=O)n2)cc1OC (stereo not drawn)	/	?	-0.4	-21.2	-12.7	8.2µM*
CNC(=S)NC1CC2CCC(C1)N2Cc1ccccc1 (stereo not drawn)	-1.0%	-4.4%	9.4	-10.0	-7.0	-4.5%
CCn1c2ccccc2nc2cc3c(cc21)c(Cl)c(=O)c1ccccc13	/	8.2µM*	25.6	-0.3	-15.5	5.8µM*
c1ccc(NC(c2ccccc2)c2ccncc2)cc1 (stereo not drawn)	/	-23.9%	-12.9	31.2	22.5	-33.5%
Cc1cc(=O)n(Cc2cccc(Br)c2)c2c1c(C)nn2-c1ccccc1	4.5%	-22.3%	/	/	/	-9.4%
CC1CCc2[nH]c3ccc(C(=O)N(C)CC(=O)Nc4ccccc4C(F)(F)F)cc3c2C1 (stereo not drawn)	/	?	-16.1	-1.7	-6.6	?
COc1ccc(OC2C(=O)N(Cc3ccc(F)cc3)C2c2ccc(OC)c(OC)c2)cc1 (stereo not drawn)	2.0%	29.1µM*	?	-1.2	-4.0	-12.3%
Clc1ccc(-c2ccnc(Oc3ccc4ccccc4c3)n2)cc1	-2.8%	-17.4%	2.1	7.6	12.1	-28.2%
SMILES	TDP1 inh	TDP1 cell CPT	IL-1B inflam inh	CtBP-E1A inh	Six1-Eya2 inh	TDP1 cell noCPT
COc1ccc(NC(=O)Nc2cccc(NC(C)=O)c2)c(OC)c1	/	-1.4%	-17.3	0.5	-0.3	-7.7%
CCNC(=O)c1ccccc1NC(=O)c1cccc(S(=O)(=O)N2CCC(C)CC2)c1	1.1%	?	-4.0	-2.3	-10.6	14.6µM*
O=C(N/N=C/c1ccc(Br)cc1)c1cc[n+](Cc2ccccc2)cc1	3.0%	-0.4%	-5.1	-1.5	15.5	-10.4%
Cc1oc(-c2ccc(C(=O)NCc3ccccc3)cc2)nc1CN1CCc2ccccc21	3.8%	?	/	/	/	20.6µM*
C=CC[C@@H](CC(=O)N[C@@H](CO)Cc1ccccc1)C(=O)N[C@H](COC(=O)[C@@H](CC=C)Cc1ccc(F)cc1)Cc1ccccc1	0.1%	?	14.1	/	3.5	?
COC(=O)c1[nH]c2cccc(C)c2c1NC(=O)CN1CCN(c2ccccc2OC)CC1	7.3%	?	?	5.6	0.0	?
O=C(Nc1ccc(N2CCOCC2)c(Cl)c1)c1cccnc1Cl	0.0%	7.9%	-5.9	5.4	13.5	-26.5%
CCC(C)NC(=O)CCSc1nc(-c2ccc3c(c2)OCO3)cc(C(F)(F)F)n1 (stereo not drawn)	-1.1%	?	/	/	/	?
Cc1ccc(C)n1-c1ccc(C(=O)O)cc1	7.94µM*	/	/	/	/	/
O=C(COc1ccc2ccc(=O)oc2c1)Nc1c(Cl)cccc1C(F)(F)F	/	-6.2%	1.0	-1.2	-3.2	22.7%
COc1ccc(OC)c(CCNC(=O)Cn2cccc2C(=O)c2ccccc2)c1	7.7%	7.31µM*	0.0	-24.1	-7.4	?
c1ccc(CNCCN2CCNCC2)nc1	1.1%	-12.0%	6.1	-72.1*	-85.7*	0.7%

From PubChem
